Data as given in PubChem BioAssay.
For part of these data: Potency and affinity values are given separately. The source made the active and inactive calls.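 Rule for the calls, unless noted: active = primary screen activator hit with a dose response curve and TRPC4 channel activation at any tested dose; inactive = no activation, no dose response, or not a primary hit.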

Legend:
[1] = system: TRPC4 beta (transient receptor potential cation channel C4), mouse; assay: TRPC4 cation channel opening, retest – cell-based, Fluo4 calcium, HEK293 TRPC4beta/mu-opioid, duplicates, 10 µM, confirmation (AID 2426;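 active = fluorescence ratio normalized to control raised more than 50% in primary screen plus both repeat runs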;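 for activation: percent rise of integrated ratio over buffer wells lacking compound which define 0%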); details: Fluo4 calcium fluorescence, at 10 µM; hits give high values
[2] = system: transient receptor potential cation channel C4 beta (TRPC4), mouse; assay: TRPC4 cation channel opening, second retest – cell-based, second round, Fluo4, HEK293 TRPC4beta/mu-opioid, 1 µM, confirmation (AID 2461;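 active = primary screen active and over 50% activation in each of two duplicate runs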); details: Fluo4 calcium fluorescence, at 1 µM; hits give high values
[3] = system: TRPC4 (transient receptor potential cation channel C4 beta), mouse; assay: potentiation of DAMGO EC20 TRPC4 response – cell-based, second round, Fluo-4, HEK293 TRPC4beta/mu-opioid, 1 µM, confirmation (AID 2554;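 active = primary screen hit whose fluorescence ratio, in both repeats, exceeds the weak agonist control mean by 3 SD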); details: DAMGO EC20, Fluo-4 calcium flux, at 1 µM; hits give high values
[4] = system: TRPC4 beta (transient receptor potential cation channel C4), mouse; assay: potentiation of DAMGO EC20 TRPC4 response – cell-based, Fluo-4, HEK293 TRPC4beta/mu-opioid, confirmation (AID 2555;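 active = primary screen hit whose calcium fluorescence ratio, in both repeats, exceeds the weak agonist control mean by 3 SD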); details: DAMGO EC20, Fluo-4 calcium flux, at 10 µM; hits give high values
[5] = target: Short transient receptor potential channel 4 (Mus musculus) (UniProt Q9QUQ5); assay: blockers of DAMGO-evoked TRPC4 calcium flux – cell-based, Fluo4, HEK293 TRPC4beta/mu-opioid, confirmation (AID 2636;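 active = calcium signal cut by more than 3 SD below the full-agonist control yet still positive, in both repeats and the earlier primary screen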); details: at 10 µM; hits give high values
[6] = target: Short transient receptor potential channel 4 (Mus musculus) (UniProt Q9QUQ5); assay: blockers of DAMGO-evoked TRPC4 calcium flux – cell-based, second round, Fluo4, HEK293 TRPC4beta/mu-opioid, 1 µM, confirmation (AID 2637;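 active = calcium signal ratio cut to more than 3 SD under the fully stimulated control mean yet still positive, in both repeats and the primary screen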); details: at 1 µM; hits give high values
[7] = target: Short transient receptor potential channel 4 (Mus musculus) (UniProt Q9QUQ5); assay: calcium entry via TRPC4 opening agents – cell-based, HEK293 TRPC4/mu-opioid, Fluo-4 calcium, dose response (AID 434937)
[8] = target: Short transient receptor potential channel 4 (Mus musculus) (UniProt Q9QUQ5); assay: potentiation of DAMGO-evoked TRPC4 calcium signal – cell-based, HEK293 TRPC4/mu-opioid, Fluo-4 calcium, EC20 DAMGO, dose response (AID 434941;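 active = earlier screen potentiator hit that boosts the TRPC4 ion channel at some dose, with a dose response; inactive = no potentiation, no dose response, or not a prior hit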;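 note: calcium entry triggered by an EC20 dose of DAMGO at the co-expressed mu-opioid receptor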)
[9] = target: Short transient receptor potential channel 4 (Mus musculus) (UniProt Q9QUQ5); assay: block of DAMGO-driven TRPC4 calcium entry – cell-based, HEK293 TRPC4/mu-opioid, Fluo-4 calcium, dose response (AID 434942;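 active = primary screen inhibitor hit that blocks the TRPC4 channel at some tested dose, yielding a dose curve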)
[10] = target: Short transient receptor potential channel 6 (Mus musculus) (UniProt Q61143); assay: TRPC6 blockade by TRPC4 inhibitor hits – cell-based, HEK293, membrane potential dye, duplicate, selectivity assay for TRPC4 inhibitor project, confirmation (AID 434948;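 active = active in primary screen and both duplicates, each dropping signal beyond three positive-control SD with fluorescence still positive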); details: HEK293 TRPC6, membrane potential dye fluorescence, at 10 µM, stimulated with maximal-effect acetylcholine; hits give high values
[11] = target: Short transient receptor potential channel 6 (Mus musculus) (UniProt Q61143); assay: TRPC6 opening by TRPC4 activator hits – cell-based, HEK293, membrane potential dye, duplicate, selectivity assay for TRPC4 activator project, confirmation (AID 434950;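 active = membrane potential signal rise above negative control mean plus 3 SD in both duplicates, also active in the earlier TRPC4 screen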;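 for activation: 0% = buffer only wells and 100% = acetylcholine maximal-effect wells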); details: HEK293 TRPC6, membrane potential fluorescence, at 10 µM; activation: hits give high values; outcome: activation
[12] = target: Short transient receptor potential channel 6 (Mus musculus) (UniProt Q61143); assay: positive modulators of mouse TRPC6 channel – HEK293 cells, membrane potential dye, duplicate, selectivity assay for TRPC4 potentiator project, confirmation (AID 434952;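 active = compound raising the membrane signal above positive-control mean plus 3 SD in both repeats, and a primary screen hit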); details: HEK293 TRPC6, membrane potential dye fluorescence, at 10 µM, maximal acetylcholine added after compound; hits give high values
[13] = target: Short transient receptor potential channel 4 (Mus musculus) (UniProt Q9QUQ5); assay: calcium flux activators in TRPC4/5HT1a cells, counter-screen for TRPC4 activator project, cell-based, second counter screen, HEK293 TRPC4/5HT1a, Fluo-4 (AID 434977;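 active = calcium signal rise above buffer-control mean plus 5 SD in both duplicates, and also a hit in the primary screen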); details: Fluo-4 calcium flux, at 10 µM; hits give high values
[14] = serotonin-gated TRPC4 signal block – cell-based, second counter screen, HEK293 TRPC4/5HT1a, Fluo-4, counter-screen for TRPC4 inhibitor project, confirmation (AID 434978;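 active = primary screen active whose calcium signal fell more than 3 SD beyond the full-serotonin control mean in both duplicate plates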;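 note: serotonin given first at submaximal then at maximal dose after compound preincubation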); details: Fluo-4 calcium flux, at 10 µM, serotonin added to trigger calcium flux; hits give high values
[15] = system: TRPC4 (mouse), co-expressed with 5HT1a in HEK293; assay: enhancement of serotonin-evoked TRPC4 response – cell-based, second counter screen, HEK293 TRPC4/5HT1a, Fluo-4, counter-screen for TRPC4 potentiator project, confirmation (AID 434979;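 active = signal rise over 3 SD above mean of control wells given weak agonist, in both repeats and first screen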); details: Fluo-4 calcium flux, at 10 µM, serotonin added at its EC20 dose; hits give high values
[16] = nonspecific calcium rise without TRPC4 – cell-based, HEK293 mu-opioid receptor line, counter-screen for TRPC4 activator project, confirmation (AID 449723;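 active = hit in primary screen, with calcium signal over 5 SD above buffer well mean in both duplicates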;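 note: counter screen cells carry the mu-opioid receptor alone and lack TRPC4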); details: HEK293 mu-opioid cells, Fluo-4 calcium fluorescence, at 10 µM; hits give high values
[17] = nonspecific potentiation of DAMGO calcium response – cell-based, HEK293 mu-opioid receptor line, counter-screen for TRPC4 allosteric potentiator project, confirmation (AID 449724;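 active = calcium signal rise more than 3 SD above the low-dose agonist control mean, in both duplicate plates and the primary screen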); details: HEK293 mu-opioid receptor cells, Fluo-4 calcium flux, at 10 µM, compound added before EC20 DAMGO stimulus; hits give high values

Short transient receptor potential channel 4 (Mus musculus), sequence (Q9QUQ5 whole entry, looked up): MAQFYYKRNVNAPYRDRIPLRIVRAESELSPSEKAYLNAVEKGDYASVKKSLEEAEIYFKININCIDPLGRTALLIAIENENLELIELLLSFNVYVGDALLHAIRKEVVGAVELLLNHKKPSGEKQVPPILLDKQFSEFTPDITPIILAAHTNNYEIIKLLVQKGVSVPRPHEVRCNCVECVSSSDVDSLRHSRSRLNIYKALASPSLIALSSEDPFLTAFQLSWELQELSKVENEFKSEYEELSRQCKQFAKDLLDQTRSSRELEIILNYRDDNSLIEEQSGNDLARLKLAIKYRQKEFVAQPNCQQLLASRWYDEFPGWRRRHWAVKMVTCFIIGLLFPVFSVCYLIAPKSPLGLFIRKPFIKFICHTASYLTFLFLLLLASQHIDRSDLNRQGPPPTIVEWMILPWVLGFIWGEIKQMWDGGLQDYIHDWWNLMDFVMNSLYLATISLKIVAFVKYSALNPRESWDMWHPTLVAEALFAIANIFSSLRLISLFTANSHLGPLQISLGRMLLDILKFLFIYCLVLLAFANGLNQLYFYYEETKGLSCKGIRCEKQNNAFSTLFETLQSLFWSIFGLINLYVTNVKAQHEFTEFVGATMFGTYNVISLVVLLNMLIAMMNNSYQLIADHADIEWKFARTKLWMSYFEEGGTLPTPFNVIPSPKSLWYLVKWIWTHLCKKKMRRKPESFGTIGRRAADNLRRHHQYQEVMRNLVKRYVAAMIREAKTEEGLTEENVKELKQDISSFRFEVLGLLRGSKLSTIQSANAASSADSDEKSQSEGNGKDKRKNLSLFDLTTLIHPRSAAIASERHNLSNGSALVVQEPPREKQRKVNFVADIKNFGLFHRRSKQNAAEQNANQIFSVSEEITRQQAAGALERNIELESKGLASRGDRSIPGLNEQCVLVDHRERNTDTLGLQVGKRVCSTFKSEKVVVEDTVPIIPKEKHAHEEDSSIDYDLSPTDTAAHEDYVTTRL
Short transient receptor potential channel 6 (Mus musculus), sequence (Q61143 whole entry, looked up): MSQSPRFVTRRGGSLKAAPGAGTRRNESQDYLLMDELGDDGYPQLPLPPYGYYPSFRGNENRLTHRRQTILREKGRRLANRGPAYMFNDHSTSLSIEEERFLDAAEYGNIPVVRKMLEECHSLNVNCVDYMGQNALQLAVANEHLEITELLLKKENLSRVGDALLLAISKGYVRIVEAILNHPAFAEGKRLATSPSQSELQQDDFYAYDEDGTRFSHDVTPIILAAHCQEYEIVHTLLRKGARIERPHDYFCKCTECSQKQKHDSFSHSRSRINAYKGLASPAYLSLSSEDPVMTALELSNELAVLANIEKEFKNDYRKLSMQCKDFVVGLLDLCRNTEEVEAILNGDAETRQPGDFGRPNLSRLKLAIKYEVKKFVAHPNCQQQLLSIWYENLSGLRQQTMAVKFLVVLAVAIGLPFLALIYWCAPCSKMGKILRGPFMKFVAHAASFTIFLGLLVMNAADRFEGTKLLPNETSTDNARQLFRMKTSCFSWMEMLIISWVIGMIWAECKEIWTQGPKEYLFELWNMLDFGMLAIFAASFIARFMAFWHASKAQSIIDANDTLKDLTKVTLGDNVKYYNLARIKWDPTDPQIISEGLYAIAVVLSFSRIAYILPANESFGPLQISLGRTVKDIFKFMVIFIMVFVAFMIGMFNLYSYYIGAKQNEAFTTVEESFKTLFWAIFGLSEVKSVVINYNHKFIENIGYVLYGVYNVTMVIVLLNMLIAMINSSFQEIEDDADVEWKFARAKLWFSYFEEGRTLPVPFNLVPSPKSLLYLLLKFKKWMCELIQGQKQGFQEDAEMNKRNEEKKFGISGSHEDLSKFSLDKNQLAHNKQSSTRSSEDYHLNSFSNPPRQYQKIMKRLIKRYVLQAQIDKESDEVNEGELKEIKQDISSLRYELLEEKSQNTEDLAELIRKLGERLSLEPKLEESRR

COc1ccc(CCNCC(O)COc2ccc(OC)cc2C(C)(C)C)cc1 (stereo not given)
inactive: outcome [1] | outcome [2] | outcome [3] | outcome [4] | outcome [5] | outcome [6] | outcome [7] | outcome [8] | outcome [9] | outcome [10] | outcome [11] | outcome [12] | outcome [13] | outcome [14] | outcome [15] | outcome [16] | outcome [17]

Cc1ccc(S(=O)(=O)N2CCN(c3cc4c(cc3[N+](=O)[O-])n(C)c(=O)n4C)CC2)cc1
active: potentiation [15] 10.6%
inactive: outcome [1] | outcome [2] | outcome [3] | outcome [4] | outcome [5] | outcome [6] | outcome [7] | outcome [8] | outcome [9] | outcome [10] | outcome [11] | outcome [12] | outcome [13] | outcome [14] | outcome [16] | outcome [17]

CCOC(=O)CSc1nc2ccccc2c(=O)n1C1CCCC1
inactive: outcome [1] | outcome [2] | outcome [3] | outcome [4] | outcome [5] | outcome [6] | outcome [7] | outcome [8] | outcome [9] | outcome [10] | outcome [11] | outcome [12] | outcome [13] | outcome [14] | outcome [15] | outcome [16] | outcome [17]

CN(C)CCCNc1c2c(nc3cc(-c4cccc(F)c4)nn13)CCC2
active: activation [1] 81%
inactive: outcome [2] | outcome [3] | outcome [4] | outcome [5] | outcome [6] | outcome [7] | outcome [8] | outcome [9] | outcome [10] | outcome [11] | outcome [12] | outcome [13] | outcome [14] | outcome [15] | outcome [16] | outcome [17]

CCc1ccc(OCc2ccc(C(=O)NCc3ccccn3)o2)cc1
active: potentiation [4] 19%
inactive: outcome [1] | outcome [2] | outcome [3] | outcome [5] | outcome [6] | outcome [7] | outcome [8] | outcome [9] | outcome [10] | outcome [11] | outcome [12] | outcome [13] | outcome [14] | outcome [15] | outcome [16] | outcome [17]

O=C(Nc1cnn(C23CC4CC(CC(C4)C2)C3)c1)c1cnn2cccnc12
inactive: outcome [1] | outcome [2] | outcome [5] | outcome [6] | outcome [7] | outcome [8] | outcome [9] | outcome [10] | outcome [11] | outcome [12] | outcome [13] | outcome [14] | outcome [16] | outcome [17]
active: potentiation [3] 27% | potentiation [4] 61% | potentiation [15] 71.9%

CC(=NCCN1CCN(C(C)=C2C(=O)c3ccccc3C2=O)CC1)C1=C(O)CC(C)(C)CC1=O
inactive: outcome [1] | outcome [2] | outcome [3] | outcome [4] | outcome [5] | outcome [6] | outcome [7] | outcome [8] | outcome [9] | outcome [10] | outcome [11] | outcome [12] | outcome [13] | outcome [14] | outcome [15] | outcome [16] | outcome [17]

CCOc1ccc(CCNC(=O)c2ccc3c(=O)[nH]c4c(C(=O)NC(C)C)sc(=S)n4c3c2)cc1
active: potentiation [3] 9% | potentiation [4] 11% | potentiation [15] 7.91%
inactive: outcome [1] | outcome [2] | outcome [5] | outcome [6] | outcome [7] | outcome [8] | outcome [9] | outcome [10] | outcome [11] | outcome [12] | outcome [13] | outcome [14] | outcome [16] | outcome [17]

O=C(C1=C[C@H](c2ccc(C(F)(F)F)cc2)C[C@H](OCCCCO)O1)N1CCOCC1
inactive: outcome [1] | outcome [2] | outcome [3] | outcome [4] | outcome [5] | outcome [6] | outcome [7] | outcome [8] | outcome [9] | outcome [10] | outcome [12] | outcome [13] | outcome [14] | outcome [15] | outcome [16] | outcome [17]
active: activation [11] 27.5%

Cc1ccc(S(=O)(=O)NC(=O)N2CCN(Cc3c(F)cccc3Cl)CC2)cc1
active: potentiation [15] 15.3%
inactive: outcome [1] | outcome [2] | outcome [3] | outcome [4] | outcome [5] | outcome [6] | outcome [7] | outcome [8] | outcome [9] | outcome [10] | outcome [11] | outcome [12] | outcome [13] | outcome [14] | outcome [16] | outcome [17]

CCOCCCn1c(=S)[nH]c2cc(C(=O)NCCCN(CC)CC)ccc2c1=O
inactive: outcome [1] | outcome [2] | outcome [5] | outcome [6] | outcome [7] | outcome [8] | outcome [9] | outcome [10] | outcome [11] | outcome [12] | outcome [13] | outcome [14] | outcome [16] | outcome [17]
active: potentiation [3] 18% | potentiation [4] 10% | potentiation [15] 16.1%

COc1ccc(C(=O)NNC(=O)CN2CCC(n3nnc4cc(C)ccc43)CC2)cc1
inactive: outcome [1] | outcome [2] | outcome [5] | outcome [6] | outcome [7] | outcome [8] | outcome [9] | outcome [10] | outcome [11] | outcome [12] | outcome [13] | outcome [14] | outcome [15] | outcome [16] | outcome [17]
active: potentiation [3] 15% | potentiation [4] 28%

Cc1ccc(/C=N/NC(=O)C2COc3ccccc3O2)s1 (stereo not given)
active: potentiation [15] 22.2%
inactive: outcome [1] | outcome [2] | outcome [3] | outcome [4] | outcome [5] | outcome [6] | outcome [7] | outcome [8] | outcome [9] | outcome [10] | outcome [11] | outcome [12] | outcome [13] | outcome [14] | outcome [16] | outcome [17]

COCCNC(=O)/C(C#N)=C/c1cc(C(C)C)c(OC)cc1C
active: potentiation [4] 14% | potentiation [15] 20.4%
inactive: outcome [1] | outcome [2] | outcome [3] | outcome [5] | outcome [6] | outcome [7] | outcome [8] | outcome [9] | outcome [10] | outcome [11] | outcome [12] | outcome [13] | outcome [14] | outcome [16] | outcome [17]

COc1ccc(OCC(=O)NC2CCCN(Cc3ccc(Cl)cc3)C2)cc1 (stereo not given)
inactive: outcome [1] | outcome [2] | outcome [4] | outcome [5] | outcome [6] | outcome [7] | outcome [8] | outcome [9] | outcome [10] | outcome [11] | outcome [12] | outcome [13] | outcome [14] | outcome [16] | outcome [17]
active: potentiation [3] 26% | potentiation [15] 15.2%
